The list is not random: actives were taken first. Their share in the collection is about 0.88%.
RECQ1 inh-1: blocks DNA unwinding by human RECQ1 | P46063 | RECQ1 DNA unwinding, red fluorescence kinetic read | Potency, µM (highest dose often 57.3 µM), for inactives: at the highest dose activity, negative = inhibition, most hits filed as inhibitors | hit rate 0.54% among 240,000;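 note: plate controls were vehicle for no effect and no enzyme for full effect; nearly all actives have a fitted effect of over 30% in size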
Target sequence (P46063 whole entry, looked up): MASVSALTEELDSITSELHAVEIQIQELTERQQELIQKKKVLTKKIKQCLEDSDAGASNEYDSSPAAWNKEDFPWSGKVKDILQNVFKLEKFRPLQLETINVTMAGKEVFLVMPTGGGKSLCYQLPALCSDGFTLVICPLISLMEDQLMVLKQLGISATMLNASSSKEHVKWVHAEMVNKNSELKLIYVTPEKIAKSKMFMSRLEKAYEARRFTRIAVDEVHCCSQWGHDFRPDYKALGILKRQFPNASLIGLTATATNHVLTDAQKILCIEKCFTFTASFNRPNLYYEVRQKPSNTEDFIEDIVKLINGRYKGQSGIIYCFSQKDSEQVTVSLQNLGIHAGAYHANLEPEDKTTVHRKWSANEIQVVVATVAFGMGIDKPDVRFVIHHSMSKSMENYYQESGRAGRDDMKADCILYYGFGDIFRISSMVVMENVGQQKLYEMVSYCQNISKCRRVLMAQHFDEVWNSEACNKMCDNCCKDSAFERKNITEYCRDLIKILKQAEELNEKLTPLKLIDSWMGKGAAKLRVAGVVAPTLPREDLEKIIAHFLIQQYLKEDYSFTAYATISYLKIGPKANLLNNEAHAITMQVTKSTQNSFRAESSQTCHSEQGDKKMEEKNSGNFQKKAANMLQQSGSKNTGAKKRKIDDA
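50 nM RECQ1T1 preincubated 15 min with compound in Tris pH 8.0 buffer with MgCl2, DTT, Tween-20 and 2.5 ug/ml poly(dI-dC); started with 200 nM TAMRA/BHQ-2 forked duplex and 2 mM ATP. Unwinding read as fluorescence (525/598 nm), two reads 2 h apart.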
KAT2A inh: GCN5L2 (KAT2A) acetyltransferase inhibition. AID 504327. Q92830. Potency, µM (titrated, usually from 58.9 µM), without a hit: top-dose activity change, negative = inhibition, usual class: inhibitors. GCN5L2 HAT assay, ThioGlo1 CoA-SH fluorescence. hit rate 0.21% among 390,000; note: % is set by controls: 0 for no effect and ±100 for the full control effect
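ThioGlo1-coupled HAT assay: 20nM GCN5L2, 70uM acetyl-CoA, 75uM H3(1-25) peptide, pH 7.5. Fluorescence read at 340/540nm at start and after 20 min at room temperature.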
WRN inhibitor: inhibitors of human WRN helicase; Q14191; WRN helicase unwinding, fluorescent forked duplex, kinetic; Potency, µM (series often up to 114 µM), without a hit: at the top dose activity change, negative = inhibition, actives largely listed as inhibitors; hit rate 0.46% among 360,000; note: % is set by controls: 0 for no effect and ±100 for the full control effect; nearly all actives have a fitted effect of over 55% in size
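Screening of the MLSMR collection measured strand separation of a quenched forked DNA duplex (100 nM) by 20 nM WRN with 2 mM ATP, all final. Compounds were preincubated with enzyme 15 min at room temperature.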
ERG Ets-DNA blk: inhibitors of human ERG Ets domain-DNA interaction; Potency, µM (top dose mostly 76.9 µM), for the others: at the top dose FP activity, negative = inhibition, usual class: inhibitors; hit rate 0.028% among 370,000; fluorescence polarization, His-ERG Ets domain / labelled DNA; P11308; active = well fitted inhibition curve with a large enough effect in the polarisation, with a control signal flat; inconclusive = small, poorly fitted or top-dose-only effect, or effect the other way, or a change in a side signal; inactive = no such curve, though single readings can be large or run the other way; the % refers to the polarisation;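 note: polarization taken with two DNA probes labelled with fluorescein and Texas red; % of control where 0% means no effect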
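His-tagged ERG Ets domain (1 uM in the protein solution; 300mM KCl, 50mM Tris-HCl, 1mM EDTA, 1mM DTT, pH 7.5) received compound, then a probe mix of 5 nM fluorescein-DNA and 100nM Texas-615-DNA. Fluorescence polarization was read for both dyes.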
BLM inh: blocks DNA unwinding by human BLM helicase | recombinant BLM DNA unwinding, fluorescence dequenching | P54132 | Potency, µM (highest dose often 56.1 µM), without a hit: at the highest dose activity change, negative = inhibition, usual class: inhibitors | hit rate 0.2% among 350,000 | AID 2528;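 note: plate controls were vehicle for no effect and no enzyme for full effect; nearly all actives have a fitted effect of over 35% in size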
APEX1 inh: APE1 (human) endonuclease inhibition; recombinant APE1, TAMRA/BHQ-2 abasic DNA cleavage fluorescence; hit rate 0.35% among 350,000; P27695; Potency, µM (series often up to 65.8 µM), without a hit: at the highest dose activity change, negative = inhibition, hits mostly inhibitors;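 note: plate controls were vehicle for no effect and reference inhibitor for full effect; nearly all actives have a fitted effect of over 55% in size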
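Substrate: short duplex with […] THF abasic site, 5'-TAMRA and 3'-BHQ-2, 50 nM final. APE1 at 0.75 nM, preincubated 15 min RT with compound. Fluorescence increase from first to third read measured activity.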
RECQ1 conf: confirmation of human RECQ1 helicase inhibitors; AID 2708; RECQ1 helicase DNA unwinding, fluorescence; Potency, µM (top dose mostly 229 µM), for inactives: at the top dose activity change, negative = inhibition, actives largely listed as inhibitors; shares compounds with RECQ1 inh-1; hit rate 28% among 610; note: % is set by controls: 0 for no effect and ±100 for the full control effect; nearly all actives have a fitted effect of over 45% in size
ADP FP counter: counter-screen for RECQ1 inhibitors: ADP displacement. shares compounds with RECQ1 inh-1. ADP fluorescence polarization displacement counterscreen. Potency, µM (top dose mostly 228 µM), for inactives: at the top dose activity change, negative = inhibition, most hits filed as inhibitors. hit rate 27% among 530. AID 2711; note: % is set by controls: 0 for no effect and ±100 for the full control effect; nearly all actives have a fitted effect of over 45% in size
RECQ1 inh-2: RECQ1 helicase inhibition confirmed, round 2; shares compounds with RECQ1 inh-1; recombinant RECQ1 DNA unwinding, red fluorescence; Potency, µM (series often up to 119 µM), without a hit: at the highest dose activity, negative = inhibition, hits mostly inhibitors; hit rate 15% among 1,100; note: % is set by controls: 0 for no effect and ±100 for the full control effect; nearly all actives have a fitted effect of over 50% in size
An asterisk follows results filed as active; i = inactive; u = inconclusive; x = not tested or not shown; ! = a repeat was not active; [ ] = remark or other dose. Unless noted, calls come from the whole dose curve; as a rule, active = well fitted curve in the direction sought with a large enough effect; inconclusive = small, poorly fitted or top-dose-only effect, or another doubt; inactive = no such curve, though single readings can be large; an effect the other way counts as inactive or inconclusive. Potency is the fitted concentration of half-maximal effect.

SMILES	RECQ1 inh-1	KAT2A inh	WRN inhibitor	ERG Ets-DNA blk	BLM inh	APEX1 inh	RECQ1 inh-2	others
COc1cc(N2CCOCC2)ccc1C=C1C(=O)NC(=O)NC1=O	-9.1%	-11.8%	-25.5%[57.1 µM]	5.0%	-0.3%	-1.3%	x
Cc1cccc(O)c1	-10.7%	-2.0%	x	x	1.5%	-7.8%	x
CCN1C(=O)/C(=C/c2ccc3c(c2)CCN3CCCCl)C(=O)NC1=S	-4.6%	u	-32.5%[11.6 µM]	21.3%	u	-11.0%	x
[O-][Cl+2]([O-])O	-3.8%	x	x	x	x	-2.1%	x
O=C(O)c1ccccc1-c1nc2ccccc2n1-c1ccccc1	11.2µM*	-0.2%	-26.0%[57.1 µM]	-0.1%	0.4%	3.2%	1.78µM*	RECQ1 conf=39.8µM*
CCCCNC(=O)c1c(N)n(CCCOC)c2nc3ccccc3nc12	u	-0.2%	-7.9%	8.9%	u	-9.7%	-10.6%
Cn1c(O)c(/C=N/NC(=O)c2ccncc2)c(=O)[nH]c1=S	3.16µM*	-6.6%	-32.2%	69.5%	-3.4%	u	31.6µM*	RECQ1 conf=u;ADP FP counter=34.5%[91.9 µM]
C=CCN1C(=O)/C(=C\c2ccc(N3CCOCC3)o2)C(=O)NC1=S	-21.7%	-8.3%	-25.5%	19.2%	-4.3%	u	x
CC(Oc1ccc(Cl)cc1Cl)C(=O)Nc1ccc(S(=O)(=O)Nc2cnc3ccccc3n2)cc1 (centres undefined)	17.8µM*	-20.3%	-11.2%	-10.9%	-23.0%	-9.8%	u	RECQ1 conf=-8.7%[114 µM];ADP FP counter=8.8%[91.9 µM]
COc1ccc(C2CC(c3c(O)n(CCc4ccccc4)c(=O)[nH]c3=O)=NN2)cc1OC (centres undefined)	-11.7%	-1.0%	-19.9%	13.0%	-1.0%	2.6%	x
COc1ccc(N2C(=O)/C(=C/c3ccc(C)o3)C(=O)NC2=S)cc1	x	-8.3%	u	18.0%	-8.3%	-2.9%	x
CCCCC/C=C\C/C=C\C/C=C\C/C=C\CCCC(=O)NCc1ccoc1	11.2µM*	14.1µM*	x	x	u	u	u
CCCCn1c(O)c(/C=N/N2CCCCC2c2cccnc2)c(=O)[nH]c1=S (centres undefined)	-2.7%	31.4%	-17.5%	5.4%	-15.5%	27.1%	x
CCC(C=C[C@@H]1OC(=O)C=C[C@H]1C)=C[C@H](C)CC=CC(C)=C[C@@H](C)C(=O)[C@@H](C)[C@H](O)[C@@H](C)CC(C)=CC(=O)O	u	-18.1%[2.33 µM]	x	x	u	u	1.34µM*
CC1COC2=C1C(=O)C(=O)c1c2ccc2c1CCCC2(C)C (centres undefined)	12.6µM*!	28.2µM*	x	x	u	u	x	RECQ1 conf=100µM*;ADP FP counter=28.2µM*
O=C1C(=O)c2ccccc2-c2ccccc21	u	0.1%	-29.7%	-9.1%	20µM*	u	10µM*
COc1cccc(CNC(=O)CSc2ccc(-c3ccco3)nn2)c1	u	-15.7%	-5.5%	-0.8%	-19.6%	u	-14.0%
CC1(C)[C@H](C(=O)O[C@H](C#N)c2cccc(Oc3ccccc3)c2)[C@@H]1C=C(Br)Br	-18.6%	2.8%	x	x	-5.9%	-2.0%	x
Nc1ccc(Cl)cc1C(=O)c1ccccc1Cl	25.1µM*	-4.7%	-26.8%[57.1 µM]	6.3%	-8.8%	-2.9%	-20.1%
O=[N+]([O-])C(Br)Br	-2.2%	x	x	x	x	2.2%	x
CC[C@@H]1CN2CCc3cc(OC)c(OC)cc3[C@@H]2C[C@@H]1C[C@H]1NCCc2cc(OC)c(OC)cc21	2.3%	5.1%[0.501 µM]	x	x	-9.5%	12.3%	x
CCCCOc1ccc(C(C)=O)cc1Cc1c(O)[nH]c(=S)[nH]c1=O	x	u	4.7%	4.1%	-4.3%	20.0%	x
C=C(C)[C@H]1CC[C@]2(C(=O)O)CC[C@]3(C)[C@@H](CC[C@H]4[C@@]5(C)CC[C@@H](O)C(C)(C)[C@@H]5CC[C@@]43C)[C@H]12	-8.9%[25.9 µM]	-9.5%[21.4 µM]	x	x	-0.1%[21.4 µM]	18.2%[21 µM]	x
O=c1[nH]c(=O)n(-c2cccc(Cl)c2)c(O)c1C=NCCN1CCCCC1	-11.3%	-1.3%	-4.1%	x	-8.1%	2.8%	x
F[Si-2](F)(F)(F)(F)F	x	u	x	x	-15.0%	x	x
SMILES	RECQ1 inh-1	KAT2A inh	WRN inhibitor	ERG Ets-DNA blk	BLM inh	APEX1 inh	RECQ1 inh-2	others
O=C1C=CC(=O)C(Cl)=C1	20µM*	15.8µM*	x	x	-15.8%	28.2µM*	x	RECQ1 conf=u;ADP FP counter=15.8µM*
COc1cc2c(cc1OC)C(c1c(O)n(CCc3ccccc3)c(=S)[nH]c1=O)NCC2 (centres undefined)	u	-28.5%	u	25.1%	-6.3%	-0.2%	u
COc1ccc2c3c1O[C@H]1[C@@H](O)C=C[C@H]4[C@@H](C2)NCC[C@@]341	x	x	x	x	x	-3.0%	x
O=C1CC(N2CC=C(c3ccccc3)CC2)C(=O)N1c1ccc(F)cc1 (centres undefined)	28.2µM*	-10.1%	-9.4%	29.7%	-7.4%	-6.2%	-23.6%
COc1cccc(-c2nn(Cc3ccccc3)cc2C(=O)O)c1	x	-3.9%	4.6%	-10.6%	-1.3%	86.4%	x
COc1cccc(CN2CCC(n3nccc3NC(=O)CCOc3ccccc3)CC2)c1O	x	x	u	24.1%	x	x	x
C=C1C(=O)O[C@@H]2C[C@@H](C)[C@@H]3C=CC(=O)[C@@]3(C)[C@@H](OC(=O)CC(=O)O[C@H]3[C@@H]4C(=C)C(=O)O[C@@H]4C[C@@H](C)[C@@H]4C=CC(=O)[C@]43C)[C@H]12	25.1µM*	-6.6%	44.7µM*	2.8%	22.4µM*	-11.4%	x	RECQ1 conf=14.1µM*;ADP FP counter=-3.9%[91.9 µM]
O=C(O)CCn1cc(C=C2C(=O)NC(=O)NC2=O)c(-c2cc3ccccc3oc2=O)n1	20.8%	-4.8%	-30.3%	10.1%	3.2%	-7.5%	x	RECQ1 conf=15.3%;ADP FP counter=-3.1%
COC[C@H]1OC(=O)c2coc3c2[C@@]1(C)C1=C(C3=O)[C@@H]2CCC(=O)[C@@]2(C)C[C@H]1OC(C)=O	35.5µM*	3.8%	u	u	x	-10.2%	5.2%
O=c1[nH]c(=S)n(CCC2=CCCCC2)c(O)c1C=NCCCn1ccnc1	u	-0.3%	-10.0%	6.7%	-8.3%	16.1%	-18.6%
COc1ccc(OC)c([C@@H](O)[C@H](C)N)c1	x	x	x	x	x	0.9%	x
